{"source": "the supplement of paper PMC11417369", "note": "Whole data set: some 25,000 sequences, median “ln(normalized median fluorescence intensity)” near 9.7, cut for the highest 2% near 11. This is one part of a sample in which the highest values are shown more often than they occur.", "data": [{"system": "PfAP2-HC AP2 domain (GST-tagged)", "test": "gcPBM binding intensity (ln(normalized median fluorescence intensity)); higher = stronger DNA binding", "method_in_brief": "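After 1 h on an Agilent 4 × 180k array of primer-extended double-stranded 36-bp intergenic genomic probes and negative controls, bound GST-tagged P. falciparum DNA-binding domains were detected with Alexa488 anti-GST antibody and scanned at 488 nm. The domains had been expressed in E. coli, and binding took place in 1× PBS with 1% milk, 0.2 mg/ml BSA, 0.5% salmon testes DNA and 0.03% Triton X-100. Binding intensity is the highest Masliner-normalised natural-log median intensity across replicate spots of either probe orientation.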", "values": [{"sequence": "TGCATATACGCAAGCACACATATATATATATATATA [CACACA_site1069]", "gcPBM binding intensity (ln)": 9.6}, {"sequence": "TTTTTTAATATTTATACATGCATGCCGATTACTATA [TGCATGCA_site26]", "gcPBM binding intensity (ln)": 9.87}, {"sequence": "ATGATACATAAAGAATATAAAACATGAAATATAATA [CACACA_negctrl_site1461]", "gcPBM binding intensity (ln)": 9.79}, {"sequence": "TTGTGATTATATAATCGTACATAATTTTAATCACAC [XGTACX_site398]", "gcPBM binding intensity (ln)": 9.58}, {"sequence": "ATTAATTATATATATACACACACATACACCCAAATA [CACACA_site9126]", "gcPBM binding intensity (ln)": 10.3}, {"sequence": "AAAAAAAAAAAAAACACACACACACCCAAATACATA [CACACA_site708]", "gcPBM binding intensity (ln)": 10.5}, {"sequence": "ATATAATGACAAGTATAAGTATCACAAAGAAATAAA [CACACA_negctrl_site1403]", "gcPBM binding intensity (ln)": 9.79}, {"sequence": "GAAATAGAGAAACACACACACATATATTTATGTATT [CACACA_site3967]", "gcPBM binding intensity (ln)": 10.4}, {"sequence": "CAATATTTTCATAGATGTACTTTGGACTTATTATAT [XGTACX_site4849]", "gcPBM binding intensity (ln)": 9.6}, {"sequence": "ATCTTATATTATCACACACACACGCACAAAACAGAA [CACACA_site1463]", "gcPBM binding intensity (ln)": 10.3}, {"sequence": "TAAGACTATTAAAAAATTGAGTACATGAACTGTTCA [GTGCAC_negctrl_site670]", "gcPBM binding intensity (ln)": 9.41}, {"sequence": "TAAATATAAAAATGCACACACACAAAAAAAAAAAAA [CACACA_site895]", "gcPBM binding intensity (ln)": 11.4}, {"sequence": "TTTTTATAATGATACATATATTATTTTATTCTTAAT [CACACA_negctrl_site124]", "gcPBM binding intensity (ln)": 9.54}, {"sequence": "TAAACATTTTTGCACGCACACAAAAAAAAAATAAAA [CACACA_site167]", "gcPBM binding intensity (ln)": 10.3}, {"sequence": "TATCCATATTTGTTCACACACACACCCATTTATATA [CACACA_site3571]", "gcPBM binding intensity (ln)": 11}, {"sequence": "ATAAAGAAACATATATGTACTTATATATATATATAT [XGTACX_site5625]", "gcPBM binding intensity (ln)": 9.69}, {"sequence": "TATTTTTCTTTATTGGTACACACGAAAAAAAAATTG [CACACA_site3054]", "gcPBM binding intensity (ln)": 9.53}, {"sequence": "TATATATATATAATATGTACATATATATATTCTTAA [XGTACX_site6154]", "gcPBM binding intensity (ln)": 9.49}, {"sequence": "TATCTCATAGTATACACACACACACGCGCACATATA [CACACA_site6917]", "gcPBM binding intensity (ln)": 10.5}, {"sequence": "AATATATTTTAATACACACACACATATATATATATA [CACACA_site5969]", "gcPBM binding intensity (ln)": 10.4}, {"sequence": "AAATACCTTATATATACACACTATGTTTTTCTTTTT [CACACA_site4792]", "gcPBM binding intensity (ln)": 9.97}, {"sequence": "AAAAAAAAAAGACACACACACATATAAATATAAATA [CACACA_site6899]", "gcPBM binding intensity (ln)": 11.5}, {"sequence": "TATATTTAAGTACATAAATAAGCCCATTTACATACA [CACACA_negctrl_site1224]", "gcPBM binding intensity (ln)": 9.37}, {"sequence": "AATGAACTCACGAGCACACACACACCGATATATATA [CACACA_site4710]", "gcPBM binding intensity (ln)": 11}, {"sequence": "ACCTAAAATAACTACACACACATAAAAAAAAAAAAA [CACACA_site2529]", "gcPBM binding intensity (ln)": 10.2}, {"sequence": "AAACAACATGGACACGCACACACAAAAAAAGCATGC [CACACA_site73]", "gcPBM binding intensity (ln)": 10.7}, {"sequence": "AAAAAAATTAAACACACACACACATATATATATATA [CACACA_site4718]", "gcPBM binding intensity (ln)": 11.5}, {"sequence": "AAAAAAAAAAAAAAGACACACATATATATATATATA [CACACA_site633]", "gcPBM binding intensity (ln)": 9.63}, {"sequence": "TTATATATATATGTATGTACTTATAACTTTTATTAG [XGTACX_site3190]", "gcPBM binding intensity (ln)": 9.6}, {"sequence": "CTTATCAAAAAAAAAGCATGCCACAGGCAAAAGGTA [TGCATGCA_site574]", "gcPBM binding intensity (ln)": 9.71}, {"sequence": "ACTGTACTATAAAATACACACATATAAATATAAATA [CACACA_site3009]", "gcPBM binding intensity (ln)": 9.99}, {"sequence": "AACATACAGAAACACACACACACACCCACACCCACA [CACACA_site493]", "gcPBM binding intensity (ln)": 11.5}, {"sequence": "ATAATTAACAAATACACACACACACCCAGACAAAAA [CACACA_site4445]", "gcPBM binding intensity (ln)": 10.8}, {"sequence": "TCATAGTATAGACACACACACACACGCATATAAATA [CACACA_site6915]", "gcPBM binding intensity (ln)": 10.5}, {"sequence": "CATACATACAAACACACACACACACCGATATATATA [CACACA_site8952]", "gcPBM binding intensity (ln)": 10.7}, {"sequence": "ACATGTGAACATTCAATGCACACGATGTAATTATAC [CACACA_site14]", "gcPBM binding intensity (ln)": 9.84}, {"sequence": "TGGTAATACCCATACACACACACATACCCATATATA [CACACA_site5509]", "gcPBM binding intensity (ln)": 10.3}, {"sequence": "ATAATCCTTAAACACACACACACACTAATAAATAAA [CACACA_site8052]", "gcPBM binding intensity (ln)": 10.8}, {"sequence": "AATAAATTGGTATGTTGTACAAAGTAACCATCGATT [XGTACX_site2823]", "gcPBM binding intensity (ln)": 9.75}, {"sequence": "AACTTTGAGACATAGTGTACTTACACAATCTTAATA [XGTACX_site3712]", "gcPBM binding intensity (ln)": 9.63}, {"sequence": "TATAAGCAAAAACACACACACATATATATATATATA [CACACA_site3804]", "gcPBM binding intensity (ln)": 10.2}, {"sequence": "TCTTTTAAACAGTACACACACACATATATATATATA [CACACA_site924]", "gcPBM binding intensity (ln)": 10.7}, {"sequence": "TTATATTATAGACACACACACAAAAAAAAAAAAAAA [CACACA_site3816]", "gcPBM binding intensity (ln)": 10.1}, {"sequence": "AACATTATAAGACACACACACACATATATATATATA [CACACA_site8259]", "gcPBM binding intensity (ln)": 10.8}, {"sequence": "ATAAAATACATATAAACACACATATAAACCGACATA [CACACA_site2477]", "gcPBM binding intensity (ln)": 10.1}, {"sequence": "ACTCATAAAAATAGATGTACTTTAATAATTTGATTT [XGTACX_site8763]", "gcPBM binding intensity (ln)": 9.48}, {"sequence": "ACATTCTATACATACACACCCACACCCAAAAAAAAA [CACACA_site863]", "gcPBM binding intensity (ln)": 10}, {"sequence": "AAAAAAAAACAAAAAAGTACAAAATAAAAATACGTT [XGTACX_site4566]", "gcPBM binding intensity (ln)": 9.75}, {"sequence": "AAATTATAATATAATACACACATAAAAAAAAAAAAA [CACACA_site7]", "gcPBM binding intensity (ln)": 9.79}, {"sequence": "TATTTATTTATATAAACACACATAAATATAAATATA [CACACA_site6653]", "gcPBM binding intensity (ln)": 9.45}, {"sequence": "AAGCAAACATATTAATGTACACACACCCACACACAA [XGTACX_site5806]", "gcPBM binding intensity (ln)": 11.1}, {"sequence": "CGCATACACGGACACACACACACATATATATATATA [CACACA_site4520]", "gcPBM binding intensity (ln)": 10.9}, {"sequence": "TAATTTTTTTTAAACACACACATTACATTCAAAAAT [CACACA_site127]", "gcPBM binding intensity (ln)": 10.1}, {"sequence": "GCGAAATATTATTATAGTATACAAATACTTCTATGA [CACACA_negctrl_site197]", "gcPBM binding intensity (ln)": 9.51}, {"sequence": "TCATTTCACAGACACACACACACAAGATATTTCCTT [CACACA_site7774]", "gcPBM binding intensity (ln)": 11.1}, {"sequence": "AACGTCTTTTTTTTTTTTTTTCTTTTTTTTTTTATT [CACACA_negctrl_site303]", "gcPBM binding intensity (ln)": 9.86}]}]}
